Sampled rows, rich in hits. Any-hit rate of the full collection: about 2.8%.
IP6K1 inhibitor: Primary qHTS assay for small molecule inhibitors of Inositol hexaphosphate kinase 1 (IP6K1); Inositol hexakisphosphate kinase 1 (Homo sapiens), Q92551; IP6K1 kinase, ADP-Glo luminescence, 2 h; stronger effect = lower value; activity change, % (series mostly up to about 58 µM); actives 0.81% (n = 140,000); in the data active = activity change below about -25%; note: % is set by controls: 0 for no effect and ±100 for the full control effect
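ADP-Glo luminescence measures ADP made by human IP6K1 during a 2 h RT reaction with ATP/IP6 (mix at 1.3 mM/130 uM); top library doses 57.5 and 19.1 uM final.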
KDM5B inhibitor: Primary screen for KDM5B Histone Demethylases FDH-coupled qHTS; Lysine-specific demethylase 5B (Homo sapiens), Q9UGL1; KDM5B demethylase, FDH-coupled NADH fluorescence (FDH is formaldehyde dehydrogenase); Potency, µM (titrated, usually from 57.7 µM), most hits filed as inhibitors; actives 2.6% (n = 220,000); AID 1347165, 2019; active = well fitted inhibition curve with a large enough effect; inconclusive = small, poorly fitted or top-dose-only effect; inactive = no such curve, though single readings can be large or run the other way; note: potency is the fitted concentration of half-maximal effect; 0% is about no effect; nearly all actives have a fitted effect of over 70% in size
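Measured: NADH fluorescence change, 30 min, RT. System: KDM5BΔAP 200 nM final, H3K4me3 peptide, α-KG, Fe(II), ascorbate, NAD⁺ plus FDH, pH 7.5 HEPES. Compounds: titrated, 10 min pre-incubation with enzyme.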
* = called active by the depositor; i = inactive; ? = inconclusive; / = not tested or not shown.

SMILES | IP6K1 inhibitor | KDM5B inhibitor
CCN1c2cc(C(=O)NCCOc3ccccc3OC)ccc2C(=O)N2CCCCCC21 (stereo not drawn) | 2 | ?
c1cc(-c2ccnc3nc(CCC4CCCC4)nn23)ccn1 | -3 | 28µM*
O=C(c1ccco1)N1N=C(c2ccc(Br)cc2)CC1c1ccc2nccnc2c1 (stereo not drawn) | / | i
CC(C)NC(=O)c1ccccc1OCC1CCCN(Cc2cncs2)C1 (stereo not drawn) | -11 | i
Cc1nc(N2CCCCC2)ncc1C(=O)N[C@H]1[C@H]2CCO[C@H]2[C@@H]1N(C)C | 12 | 22µM*
CCOCCOC1CCN(C(=O)Cc2cccc(F)c2)CC1 | 42 | i
CCOc1nccnc1NC1CCN(C(=O)NC)CC1 | 5 | 28µM*
CCC(O)c1cc2n(n1)CCCN(C(=O)CCc1ccsc1)C2 (stereo not drawn) | -5 | i
Cc1noc([C@@H](C)NC(=O)c2cccs2)c1C(=O)O | 11 | i
COc1ccc(-c2ccc3ncn(-c4ccc(F)cc4F)c(=O)c3n2)cc1OC | -4 | 40µM*
COCCN1CCCC2(CCN(c3nc(OC)cc(OC)n3)C2)C1=O (stereo not drawn) | 7 | i
O=C(NCc1ccc(F)cc1)c1nc(-c2ccc(Cl)cc2)c2ccccn12 | 10 | 25µM*
O=C(Nc1noc2ccccc12)c1cccc(Cl)c1Cl | -4 | i
CCOc1ccc(-c2cc3c(=O)n(CCNC(=O)c4ccccc4OC)ccn3n2)cc1 | -2 | 32µM*
Cc1cccc(-n2nc(-c3c(C)nc4scc(CC(=O)N5CCOCC5)n4c3=O)cc2C)c1 | 8 | 28µM*
c1ccc(-c2noc(-c3ccn4c(CN5CCc6ccccc6C5)nnc4c3)n2)cc1 | 9 | 32µM*
O=S(=O)(NCCc1coc(-c2ccccc2)n1)c1ccccc1 | / | i
CCOC(=O)c1ccccc1NC(=O)Cn1c(N(C)Cc2ccccc2)nc(C)cc1=O | 12 | 16µM*
CC(C)c1noc(CN(C)C(=O)c2csc3nc(-c4ccc(F)cc4)cn23)n1 | -12 | i
O=C(Cc1cccc(Cl)c1)N1CCCC(C(=O)N2CCC(N3CCOCC3=O)CC2)C1 (stereo not drawn) | 22 | /
OC1CN(Cc2ccccc2)CCN(Cc2cn[nH]c2-c2ccc(Cl)cc2)C1 (stereo not drawn) | -8 | i
Cn1c(=O)c2[nH]c(CN3CCN(c4cccc(Cl)c4)CC3)nc2n(C)c1=O | / | i
CCCNC(=O)NC(=O)CN(Cc1cccs1)C1CC1 | / | i
Cc1noc(C)c1-c1cc2c(cc(C)n2C)c(-c2cccc(CO)c2)n1 | -4 | i
COc1cc(N2C(=O)CSC23C(=O)N(C)c2ccccc23)cc(OC)c1OC (stereo not drawn) | 6 | i
SMILES | IP6K1 inhibitor | KDM5B inhibitor
CCN1CC(CNc2nccc(-c3c(C)nn(C)c3C)n2)CC1=O (stereo not drawn) | 8 | 28µM*
COc1ccc(CCC(=O)N2CCC(Cc3n[nH]c(C)n3)CC2)cc1 | -6 | /
CC(Sc1nc(N)cc(N)n1)C(=O)c1ccc(Br)cc1 (stereo not drawn) | / | i
C[S+](=O)([O-])c1cccc(-c2nnc3ccc(C(=O)N4CCOCC4)cn23)c1 | 3 | /
CCc1nc2c(c(-c3ccc(Cl)cc3)n1)CN(CC1CC1)CC2 | -2 | ?
COc1ccc(CCN2C(=O)O[C@@H]3CN(c4nc(C)cc(C)n4)C[C@@H]32)cc1 | 21 | 18µM*
CN1CCC(Nc2nccc3c(=O)cc(N(C)c4ccccc4)oc23)CC1 | -18 | i
COc1ccc(CCNC(=O)c2c(C)noc2-c2ccc3c(c2)OCO3)cc1OC | -2 | 28µM*
COc1ccc(N(Cc2ccccc2)C(=O)c2nc(S(C)(=O)=O)ncc2Cl)cc1 | -26* | ?
CN1CCCN(C(=O)c2cc(F)cc(F)c2)c2ccccc21 | 2 | i
CNC[C@H](O)c1ccc(O)c(O)c1 | -14 | /
C[S+](=O)([O-])N1CCN(c2ccc(C=O)cc2)C(=O)C1 | 0 | ?
COc1ccc(C(=O)Nc2ccc(-c3noc([C@@H]4CCCN4Cc4ccc(F)cc4)n3)cn2)cc1 | 3 | ?
O=C(CCSCc1ccccc1)N1C[C@@H](CN2CCOCC2)[C@@H](CO)C1 | 27 | i
COc1cccc(CCC(=O)N2CC3CC(C2)[C@H]2CCCC(=O)N2C3)c1 (stereo partly drawn) | 23 | i
Cc1nc2ccccc2n1CCc1nc2c3ccccc3nc(SCc3cccc(F)c3)n2n1 | 7 | i
CC(C)c1nc2c(c(-c3ccc(Cl)cc3)n1)CCN(Cc1cccc3ccccc13)CC2 | 7 | 56µM*
O=C(Cn1ccn2nc3c(c2c1=O)CCCCC3)Nc1ccccc1 | 8 | ?
O=c1cc(-c2cccnc2)oc2c(-c3ccccc3Oc3ccccc3)nccc12 | -2 | i
O=C(O)c1ccccc1C(=O)Cc1ccc(I)cc1 | / | i
Cc1ccc(C)c(S(=O)(=O)Nc2nc3ccccc3nc2NCc2ccc3c(c2)OCO3)c1 | / | i
COc1nccnc1NC1CCN(C(=O)c2n[nH]c3c2CCCC3)CC1 | -4 | 32µM*
O=C(N[C@@H]1CCOC[C@H]1OCCO)c1cccc(-c2ccco2)c1 | -4 | 28µM*
O=C(NCc1nnc2ccc(-c3ccc(Cl)cc3)nn12)C1(c2ccccc2)CC1 | 19 | 20µM*
CC(C)Nc1sc(C(=O)c2ccccc2)c(N)c1C#N | / | i
SMILES | IP6K1 inhibitor | KDM5B inhibitor
Cc1ccc(/C=C/c2nc3ccccc3n2S(=O)(=O)c2ccc(Br)cc2)cc1 | 1 | ?
Cc1ccc2c(C(=O)N3CCOCC3)cnn2c1 | -11 | 32µM*
Cc1ncc(CO)c(CN2CCC3(Cc4ccccc4CNC3=O)C2)c1O (stereo not drawn) | 0 | 79µM*
CCN(CC)CC(=O)OCC(=O)[C@@]1(O)CC[C@H]2[C@@H]3CCC4=CC(=O)CC[C@]4(C)[C@H]3[C@@H](O)C[C@@]21C | 21 | /
O=c1cc(-c2cccnc2)oc2c(-c3ccccc3F)nccc12 | -11 | 35µM*
Cc1nn(CC(=O)N[C@H](C)c2ccccc2)c(=O)n1-c1ccc2c(c1)OCO2 | -5 | i
Cn1ncc2c(Nc3ccccc3)nc(NC3CCCC3)nc21 | / | i
COc1ccc(OC)c2sc(N(Cc3cccnc3)C(=O)c3ccc(C(C)=O)cc3)nc12 | 4 | i
COc1cccc(OCc2cc(C(=O)NC(CO)CO)n[nH]2)c1 | 2 | i
Cc1nnc2ccc(N3CCCN([S+](C)(=O)[O-])CC3)nn12 | -2 | /
O=C1NCC2(CCN(C(=O)c3ccccc3F)CC2)Oc2ccccc21 | 14 | i
Cc1ccccc1-c1noc(CSc2nc3cc4c(cc3c(=O)n2Cc2ccco2)OCO4)n1 | / | i
CCc1noc(-c2cccn3c(CNC(=O)C4CCCCC4)nnc23)n1 | 7 | ?
